# Several values for one entry are separate records, joined by “and”; a condition that tells them apart may be missing. Equal values may be shown once. Results filed as inconclusive are left out. Entries that show only a call come without a potency. Activity calls are given as the source filed them. Calls come from the whole dose curve; as a rule, active = well fitted cell-killing curve with a large enough effect in the repeat runs; inconclusive = weak or mixed curves, or effect the other way; inactive = flat fitted curve, though single readings scatter.
# Assay: qHTS assay to identify small molecule antagonists of the androgen receptor (AR) signaling pathway using the MDA cell line in the presence of 0.5 nM R1881 - cell viability counter screen (AID 1259242); note: nearly all actives have a fitted effect of over 45% in size
# Details: MDA-kb2 viability, CellTiter-Fluor protease fluorescence, 16 h; series mostly up to 92.4 µM
# Description: U.S. Tox21 Program National Center for Advancing Translational Sciences [NCATS] NIH Chemical Genomics Center [NCGC] U.S. Environmental Protection Agency [EPA] National Institutes of Environmental Health Sciences [NIEHS] National Toxicology Program [NTP] U.S. Food and Drug Administration [FDA] Tox21 Assay Overview: Androgen receptor (AR) is an important member of the nuclear receptor family. Its signaling plays a critical role in AR-dependent prostate cancer and other androgen related diseases. Considerable attention has been given in the past decades to develop methods to study and screen for the environmental chemicals that have the potential to interfere with metabolic homeostasis, reproduction, developmental and behavioral functions. Therefore AR binding assay for screening androgen antagonists can be used to identify potential endocrine disruptors. MDA-kb2 cells (from ATCC, deposited by Wilson et al.) were used to screen for AR inhibitors against Tox21 compound libraries. These cells are human breast carcinoma cells that were stably transfected with a luciferase reporter gene under control of the MMTV promoter that contains response elements for both androgen receptor (AR) and glucocorticoid receptor (GR). The current screening for identification of AR inhibitors against Tox21 libraries used lower concentration of (0.5 nM) R1881 as a stimulator. The cytotoxicity of the Tox21 compound libraries against MDA-kb2 cell line was tested by measuring live-cell protease activity using CellTiter-Fluor assay in the same wells.
# Tox21 Assay Protocol Summary: MDA-kb2 cells (cells cultured without CO2) were dispensed at 3,000 cells/well in 4 uL of culture medium into white wall/solid-bottom 1536-well plates (Corning Life Sciences, Corning, NY) using a Multidrop Combi (ThermoFisher Scientific, Waltham, MA) dispenser. After the assay plates were incubated at a 37C and 0% CO2 for 5 hr, 23 nL of compounds dissolved in DMSO, positive controls or DMSO only was transferred to the assay plate by a Pintool station (Kalypsys, San Diego, CA). The transfer of compounds was followed by the addition of 1 uL of 0.5 nM (final concentration) agonist (R1881)/culture medium using a Flying Reagent Dispenser (FRD, Aurora Discovery, San Diego, CA). The plates were incubated at 37C and 0% CO2 for 16 hr. For cytotoxicity assay, 1 uL of CellTiter-Fluor reagent (Promega Corporation, Madison, WI) was added to each well using the FRD and after 30 min incubation at 37C and 0% CO2, The fluorescence intensity was measured using ViewLux plate reader (PerkinElmer, Shelton, CT).
# Potency is the fitted concentration of half-maximal effect.
row,Structure (SMILES),Potency
1,CN1C(=O)[C@@H](NC(=O)c2cc3ccccc3[nH]2)N=C(c2ccccc2)c2ccccc21,inactive
2,CCCCCON=O,inactive
3,CNC(=O)O/N=C(\C)C(C)S(C)(=O)=O (stereo not given),inactive
4,O.O.O.O.O.O.O=S(=O)([O-])[O-].[Ni+2],inactive
5,CCN(CC)Cc1nccn1-c1ccc([N+](=O)[O-])cc1C(=O)c1ccccc1Cl,inactive
6,O=[N+]([O-])c1cccc2cccc([N+](=O)[O-])c12,inactive
7,C[C@@H]1CC2=CC(=O)CC[C@@H]2[C@H]2CC[C@@]3(C)[C@@H](CC[C@]3(C)O)[C@@H]21,inactive
8,CNC(=O)Oc1cc(C)cc(C(C)C)c1,inactive
9,CC(C)[C@@H](Nc1ccc(C(F)(F)F)cc1Cl)C(=O)OC(C#N)c1cccc(Oc2ccccc2)c1 (stereo not given in full),inactive
10,CCCCC(CC)COC(=O)c1ccccc1C(=O)OCC(CC)CCCC (stereo not given),inactive
11,N#CSCc1ccccc1,inactive
12,CN(C)C(=S)SSC(=S)N(C)C,214 nM (active) and 217 nM (active)
13,Nc1c(Cl)c(Cl)c(Cl)c(Cl)c1Cl,inactive
14,CC(C)N(C(=O)SC/C(Cl)=C/Cl)C(C)C,inactive
15,CC(C)=CCN1CC[C@@]2(C)c3cc(O)ccc3C[C@@H]1[C@@H]2C,inactive
16,O=[N+]([O-])c1ccccc1-c1ccccc1,inactive
17,[O-][Cl+3]([O-])([O-])O,inactive
18,Nc1ccc(Cl)cc1C(=O)c1ccccc1F,inactive
19,CC(=O)[O-].CC(=O)[O-].CC(=O)[O-].[Cr+3],inactive
20,N#CCCl,inactive

row,Structure (SMILES),Potency
1,CC(Cc1ccc(O)cc1)NCC(O)c1cc(O)cc(O)c1 (stereo not given),inactive
2,COCCC#N,inactive
3,O=NN(CCO)CCO,inactive
4,Cc1ccc([N+](=O)[O-])[c]2c1[O][Hg]2,6.68 µM (active)
5,CCCCc1ccccc1,inactive
6,c1cc[n+]2c(c1)-c1cccc[n+]1CC2,inactive
7,C[C@]12C/C(=C/O)C(=O)C[C@@H]1CC[C@@H]1[C@@H]2CC[C@@]2(C)[C@H]1CC[C@]2(C)O,inactive
8,COP(=O)(OC)Oc1ccc([N+](=O)[O-])cc1,inactive
9,CC1(C)[C@H](/C=C2\CCSC2=O)[C@@H]1C(=O)OCc1coc(Cc2ccccc2)c1,inactive
10,C=CC(=O)[O][Sn]([CH2]CCC)([CH2]CCC)[CH2]CCC,1.09 µM (active)
11,CC1CN1 (stereo not given),inactive
12,BrCC(Br)(Br)Br,inactive
13,CC[C@H](C)[C@H]1O[C@]2(C=C[C@@H]1C)C[C@@H]1C[C@@H](C/C=C(\C)[C@@H](O[C@H]3C[C@H](OC)[C@@H](O[C@H]4C[C@H](OC)[C@@H](NC)[C@H](C)O4)[C@H](C)O3)[C@@H](C)/C=C/C=C3\CO[C@@H]4[C@H](O)C(C)=C[C@@H](C(=O)O1)[C@]34O)O2,17.2 µM (active)
14,FC(F)C(F)(F)OCC(Cn1cncn1)c1ccc(Cl)cc1Cl (stereo not given),inactive
15,CC1CCCC1,inactive
16,[Cl-].[Cl-].[Cl-].[Yb+3],inactive
17,Oc1ccc(Cl)c(Cl)c1,inactive
18,O=P(Cl)(Cl)Cl,inactive
19,O=[N+]([O-])[O-].[Tl+],inactive
20,CC(Cc1ccc2c(c1)OCO2)NO (stereo not given),inactive
